Compound activity as filed in PubChem BioAssay.
GoLoco inh red: qHTS Assay for Inhibitors of RGS12 GoLoco Motif Activity (Red Fluorophore); Guanine nucleotide-binding protein G(i) subunit alpha-1 (Homo sapiens), P63096; Gai1:RGS12 GoLoco peptide FP, rhodamine, 10 min; Potency, µM (doses to about 61.6 µM), usual class: inhibitors; 230,000 tested, 0.44% active; AID 880, 2007; active = well fitted inhibition curve with a large enough effect, not every such curve was filed as active; inactive = no such curve, though single readings can be large or run the other way; also: nearly all actives have a fitted effect of over 30% in size
Target sequence (P63096 whole entry, looked up): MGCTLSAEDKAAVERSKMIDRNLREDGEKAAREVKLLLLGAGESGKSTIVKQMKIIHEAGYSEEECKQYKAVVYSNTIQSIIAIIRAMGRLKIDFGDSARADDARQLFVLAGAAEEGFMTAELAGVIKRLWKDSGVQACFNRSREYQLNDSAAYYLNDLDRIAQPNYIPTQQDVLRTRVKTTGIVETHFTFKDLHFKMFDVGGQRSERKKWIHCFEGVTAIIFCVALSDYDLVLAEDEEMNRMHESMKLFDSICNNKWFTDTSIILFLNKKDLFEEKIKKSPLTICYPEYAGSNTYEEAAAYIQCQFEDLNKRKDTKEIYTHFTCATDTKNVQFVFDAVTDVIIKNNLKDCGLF
HTT aggregate: qHTS Multiplex Assay to Identify Dual Action Probes in a Cell Model of Huntington: Aggregate Formation (GFP); 220,000 tested, 1.1% active; AID 1688, 2009; PC12 HttQ103-GFP aggregates, Acumen cytometry, 40 h; Potency, µM (highest dose often 46.1 µM), usual class: inhibitors; also: nearly all actives have a fitted effect of over 60% in size
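PC12 cells stably carrying ecdysone-inducible HTT exon 1 Q103–GFP were induced with tebufenozide (100 nM final) and treated with library compounds in titration. GFP aggregates in lysates were counted by laser scanning cytometry.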
Coupling enz: qHTS Assay for Inhibitors of Fructose-1,6-bisphosphate Aldolase from Giardia Lamblia: Coupling assay counterscreen | coupling enzyme system counterscreen, AmpLite Red fluorescence | AID 2472, 2010 | 290,000 tested, 0.67% active | activity change, negative = inhibition, % at 58.2 µM, hits read low; in the data active = activity change below about -30%
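Counterscreen of the coupled detection system alone, without aldolase: glyceraldehyde-3-phosphate coupling enzymes plus AmpLite Red readout. Compounds at 57.5 uM final, 10 min RT preincubation, 20 min RT reaction, fluorescence 525/598 nm.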
VDR inh: Inhibitors of the vitamin D receptor (VDR): qHTS | Vitamin D3 receptor (Homo sapiens), P11473 | VDR-SRC2-3 peptide fluorescence polarization, 2 h | Potency, µM, usual class: inhibitors | 400,000 tested, 0.93% active | AID 504847, 2011
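The screen uses fluorescence polarization to detect compounds that interfere with recruitment of the SRC2-3 coactivator peptide to VDR; plates are read after 2 h at room temperature.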
KDM4E inh: qHTS Assay for Inhibitors of Human Jumonji Domain Containing 2E (JMJD2E) | JMJD2E catalytic domain, FDH-coupled NADH fluorescence (FDH is formaldehyde dehydrogenase) | AID 2147, 2009 | 230,000 tested, 1.6% active | Potency, µM (series often up to 57.1 µM), actives largely listed as inhibitors; active = well fitted inhibition curve with a large enough effect, not every such curve was filed as active; inconclusive = small, poorly fitted or top-dose-only effect, or another doubt; inactive = no such curve, though single readings can be large or run the other way; also: nearly all actives have a fitted effect of over 50% in size
Target sequence (B2RXH2 1-337 limits assumed): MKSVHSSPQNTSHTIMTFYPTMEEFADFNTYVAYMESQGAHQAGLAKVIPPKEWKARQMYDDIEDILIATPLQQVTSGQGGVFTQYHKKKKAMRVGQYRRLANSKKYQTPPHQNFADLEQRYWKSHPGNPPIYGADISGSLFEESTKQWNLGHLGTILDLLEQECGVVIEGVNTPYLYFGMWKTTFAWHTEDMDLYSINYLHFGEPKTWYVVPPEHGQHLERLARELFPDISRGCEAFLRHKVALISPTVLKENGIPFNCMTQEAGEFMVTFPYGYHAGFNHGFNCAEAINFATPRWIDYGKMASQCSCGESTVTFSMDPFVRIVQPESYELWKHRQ
HTT ATP protect: qHTS Multiplex Assay to Identify Dual Action Probes in a Cell Model of Huntington: Cytoprotection (ATP) | PC12 HTT-Q103 induced, cytoprotection, ATP luminescence, 40 h | Potency, µM (titrated, usually from 56.4 µM), actives largely listed as activators | 230,000 tested, 0.14% active; also: nearly all actives have a fitted effect of over 45% in size
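Stable PC12 Q103-GFP cells in serum-supplemented, phenol red-free DMEM; induction by tebufenozide at 100 nM final; compound dose series; cell viability quantified luminescently from ATP.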
USP1 UbRho: Inhibitors of USP1/UAF1: Hit Validation in Primary Assay. shares compounds with VDR inh. Ub-Rhodamine cleavage, fluorescence kinetic read. Potency, µM (titrated, usually from 114 µM), hits mostly inhibitors. 50 tested, 50% active. AID 540327, 2011
VDR confirm: qHTS for Inhibitors of the vitamin D receptor (VDR): Hit Validation in Primary Screen; shares compounds with VDR inh; VDR-coactivator inhibition assay, qHTS confirmation; Potency, µM, most hits filed as inhibitors; 840 tested, 89% active
VDR FP: qHTS for Inhibitors of the vitamin D receptor (VDR): Hit Validation using a Fluorescein Assay. AID 602200, 2012. shares compounds with VDR inh. Potency, µM (highest dose often 57.1 µM), hits mostly inhibitors. VDR-coactivator binding, fluorescein fluorescence polarization. 840 tested, 48% active
VDR bla reporter: qHTS for Inhibitors of the vitamin D receptor (VDR): Hit Validation using a Beta-Lactamase Assay | Potency, µM (doses to about 46.1 µM), hits mostly inhibitors | VDR beta-lactamase reporter cells, FRET ratio; cells co-treated with VDR agonist LG190178 | shares compounds with VDR inh | 840 tested, 23% active
VDR viability: qHTS for Inhibitors of the vitamin D receptor (VDR): Hit Validation using a Cytotoxicity Assay. shares compounds with VDR inh. cytotoxicity counter-screen, cell viability, qHTS. Potency, µM (doses to about 48.3 µM), usual class: cytotoxic. 840 tested, 18% active. AID 602204, 2012; also: nearly all actives have a fitted effect of over 75% in size
Numbers stand for hits; . = inactive; ? = inconclusive; / = no result given; [ ] = another dose, or the depositor's remark. Sampled rows, rich in hits. Any-hit rate of the full collection: about 2.3%. Unless noted, calls follow the shape of the dose curve; as a rule, active = well fitted curve in the direction sought with a large enough effect; inconclusive = small, poorly fitted or top-dose-only effect, or another doubt; inactive = no such curve, though single readings can be large; an effect the other way counts as inactive or inconclusive.

SMILES	GoLoco inh red	HTT aggregate	Coupling enz	VDR inh	KDM4E inh	HTT ATP protect	VDR confirm	VDR FP	VDR bla reporter	VDR viability	others
COC(=O)c1nn(-c2ccc(OC)cc2)c(=O)cc1O	.	.	.	.	.	.[10 µM]	/	/	/	/
COc1ccc(C(=O)c2coc3c2C(=O)C(=O)c2ccccc2-3)cc1	.	.[9.22 µM]	-75	?	?	.[10 µM]	6.3	3.2µM	?	.
Fc1cccc(Cl)c1CNc1ccc(N2CCCC2)cc1	.	.	.	50.1µM	11.2µM	?	11.9	12.6µM	.	?
CCCNC(=O)c1c(N)n(-c2ccc3c(c2)OCO3)c2nc3ccccc3nc12	.	.	.	.	.	.	/	/	/	/
COc1ccc(C(=O)Oc2c(Sc3ccc(C)cc3)c(C)nn2C(C)(C)C)c(OC)c1	/	/	/	.	/	/	/	/	/	/
CCS(=O)(=O)c1ccc2oc(Nc3ccc(C(C)C)cc3)nc2c1	.	.	.	40µM	?	.[10 µM]	8.4	4µM	.	.
CCN(C[C@H]1N[C@@](Cc2ccccc2)(C(=O)OC)[C@H]2C(=O)N(C)C(=O)[C@@H]12)S(=O)(=O)c1ccc(-c2ccccc2)cc1	/	/	/	.	/	/	/	/	/	/
CCSc1nnc(NC(=O)c2nc(S(=O)(=O)Cc3ccc(F)cc3)ncc2Cl)s1	/	/	/	?	/	/	2.8	3.5µM	16µM	19µM
Clc1ccc(C[n+]2csc3ccccc32)cc1	.	.	.	50.1µM	?	/	15	?	.	.
CC(C)Oc1ccc(C(=O)NC2=NCCS2)cc1	.	.	.	79.4µM	.	.	23.8	?	.	.
NS(=O)(=O)c1ccc(NCc2c(F)cccc2Cl)cc1	.	.	.	.	.	.	/	/	/	/
CCOC(=O)c1ccc(Nc2c(-c3ccc(O)cc3)nc3nc[nH]n23)cc1	/	/	/	.	/	/	/	/	/	/
CCCCC/C=C\C[C@@H](O)/C=C/C=C\C/C=C\CCCC(=O)O	.	/	.	.	.	.	/	/	/	/
c1cn2cc(-c3ccc4c(c3)OCO4)nc2s1	.	.	.	20µM	.	.	?	?	.	.
CCCC(=O)OCCNc1cc(Sc2nc3ccccc3[nH]2)c2nonc2c1[N+](=O)[O-]	.	?	.	20µM	?	.[10 µM]	8.4	?	?	23µM
Cc1ccccc1-n1c(SCC(=O)Nc2ccc(Cl)cc2Cl)nc(O)cc1=O	/	/	/	.	/	/	/	/	/	/
COc1ccc(-c2cc(N3CCCC3)n3ncnc3n2)cc1	.	.	.	.	?	.	/	/	/	/
N#C/C(=C\c1c[nH]c2ccccc12)C(=O)NC1CC1	/	/	.	.	/	/	/	/	/	/
Nc1c(N2CCCC2)cc(Cl)c2nonc12	/	.	-34	?	?	.[0.074 µM]	5	2.8µM	.	.
COc1ccc2c(c1O)C(=O)c1ccccc1C2=O	.	.[9.22 µM]	.	/	.	.[10 µM]	/	/	/	/
Nc1nc2c(s1)CCc1c-2cnn1-c1ccccc1	.	.	.	20µM	?	.	4.5	4µM	?	?
COC(=O)[C@H](CCSC)NC(=O)c1cc2c(cn1)[nH]c1ccccc12	/	/	.	25µM	/	/	7.5	?	.	.
Cc1cc2c(cc1Cl)N(C(=O)Nc1ccc(Oc3cccnc3C)nc1)CC2	/	/	/	.	/	/	/	/	/	/	USP1 UbRho=?
CCOC(=O)/C=C(C)/C=C/C=C(C)/C=C/c1c(C)cc(OC)c(C)c1C	/	.	/	.	/	.	/	/	/	/
O=C(O)CSc1cc(NS(=O)(=O)c2cccc([N+](=O)[O-])c2)c2ccccc2c1O	.	.[9.22 µM]	-40	?	?	.[10 µM]	5	2.5µM	?	?
SMILES	GoLoco inh red	HTT aggregate	Coupling enz	VDR inh	KDM4E inh	HTT ATP protect	VDR confirm	VDR FP	VDR bla reporter	VDR viability	others
COC/C=C/C1=CC2=CC(=O)C(C)(OC(=O)c3cnc4ccccc4n3)C(=O)C2=CN1CCc1ccccn1 (stereo unspecified)	.[14.2 µM]	/	.	/	.[11.4 µM]	.[10 µM]	/	/	/	/
CSc1ccccc1NC(=O)CN(C)C(C)C(=O)NCc1ccc2c(c1)OCO2 (stereo unspecified)	/	/	/	.	/	/	/	/	/	/
CCOC(=O)/C(=C\c1ccc(OC(F)F)cc1)C1=Nn2c(nnc2-c2ccc(Cl)cc2)SC1	.	?	.	16µM	.	/	6	?	16µM	13µM
O=C(Nc1cc(S(=O)(=O)N2CCOCC2)ccc1N1CCCCC1)c1cc(-c2ccccn2)nc2ccccc12	.	?	.	45µM	?	.[10 µM]	24	8.9µM	.	.
CC(C)c1nnc(NC(=O)c2nc(S(=O)(=O)Cc3ccc(F)cc3)ncc2Cl)s1	/	/	/	10µM	/	/	7.5	3.5µM	16µM	10µM
CC(=O)OCCNc1cc(SC(C)C)c2nonc2c1[N+](=O)[O-]	.	.	.	.	.	.	/	/	/	/
Cc1ccc(S(=O)(=O)CCC(=O)Nc2ccc(Br)cc2)cc1	/	/	.	.	/	/	/	/	/	/
N#C/C(=C\c1ccc(-c2cc(Cl)ccc2Cl)o1)C(=O)Nc1ccccc1C(=O)O	/	/	/	.	/	/	/	/	/	/
CN(C)/C=C(\C#N)C(=O)Nc1ccc(O)cc1F	.	.	.	.	.	.	/	/	/	/
Cc1cccc(CS(=O)(=O)c2ncc(Cl)c(C(=O)Nc3nnc(C(C)C)s3)n2)c1	/	/	/	8.9µM	/	/	6	3.5µM	8.2µM	13µM
Cc1cccc(C)c1OCc1nnc(NC(=O)CSc2ccc(Cl)cc2)s1	.	.	.	.	.	/	/	/	/	/
O=C(/C=C/c1ccoc1)c1ccccc1O	.	.	.	.	.	/	/	/	/	/
Cc1onc(-c2ccccc2)c1C(=O)Nc1nnc(COc2ccc(Cl)cc2)s1	.	.	.	20µM	?	.[10 µM]	6.7	?	.	.
CCCCn1c(=O)[nH]c(=O)c2c1nc(-c1ccccn1)n2CC	/	/	.	.	/	/	/	/	/	/
CCOC(=O)/C(=C\c1ccc(Cl)cc1)c1nc2sc(C)c(C)c2c(=O)[nH]1	.	?	.	25.1µM	.	.[10 µM]	5.32	?	?	14.6µM
